Bioassay records as filed in PubChem.
This excerpt belongs to a sample that is enriched for hits.
Pf apPOL inh – Pf-apPOL DNA polymerase inhibition; Recombinant Pf-apPOL, molecular beacon fluorescence, 1.5 h; inhibition, % at 10 µM; 0.25% of 210,000 active
mHTT CaM bind – inhibitors of human mutant huntingtin-calmodulin interaction | AlphaScreen His-mHTT/GST-CaM binding, luminescence | inhibition, % at 15 µM | 3.6% of 190,000 active | AID 1671202
A number is an active result; i = inactive; nt = no result shown; + = active, no number; ! = not active in a repeat. Rule as the data show it: active = inhibition above about 50%; inactive = the rest.

SMILES | Pf apPOL inh | mHTT CaM bind
COc1cccc(C(=O)Nc2nccn(-c3ccc(F)c(Cl)c3)c2=O)c1 | i | i
O=C(Nc1ccc(F)c(Cl)c1)N1CCn2cccc2C1Cc1ccccc1 (stereo not given) | i | 100.0
O=C(Nc1ccc(F)cc1)N1CC2CCCN2c2ccccc21 (stereo not given) | i | i
CCOC(=O)c1c(-c2ccc(OC)cc2)oc2ccc(OC(C)C(=O)OCC)cc12 (stereo not given) | i | i
COc1ccc(C2c3sc(=O)[nH]c3SC3C4CCC(C4)C23)cc1 (stereo not given) | i | i
COc1cc(C(=O)Nc2ccc3c(c2)ncn3-c2ccc(C)cc2)cc(OC)c1OC | i | 53
Cc1cc(N)c(-n2cc3c(c2-c2ccccc2)c(=O)n(C)c(=O)n3C)cc1C | 81.8 | i
CC(=O)c1cccc(NS(=O)(=O)c2ccccc2)c1 | i | i
CCCC1c2cccn2CCN1C(=O)Nc1cccc(F)c1 (stereo not given) | i | i
Cc1ccc(C2=NNC3(S2)C(=O)Nc2ccccc23)cc1 (stereo not given) | i | 99.0
CCNC(=O)c1[nH]c2ccc(F)cc2c1N1CCCC1=O | i | i
COc1ccc(CCC(C)Nc2ccc(OC)cc2OC)cc1 (stereo not given) | i | 85.1
O=C(Nc1ccc(-c2nc3ccccc3[nH]2)cc1)c1c(F)cccc1F | i | i
Cc1cc2n(c1)CCn1c(C)ccc1-2 | i | 93
Cc1cc2c(=O)n(CC(=O)Nc3cccc(Cl)c3)ccc2s1 | i | i
CC(Oc1cccc(Cl)c1)C(=O)N1CCN(c2ccc([N+](=O)[O-])cc2)CC1 (stereo not given) | i | i
CC(=O)N(C1=C(N(C)C)C(=O)c2ccccc2C1=O)c1cccc(Cl)c1 | i | i
Oc1ccc(N=Cc2ccc(Br)cc2)cc1 | i | 64
CC(=O)Nc1ccc(C(=O)NCc2cccc(F)c2)c(N2CCCCC2)c1 | i | 64.6
Cn1nc(CC#N)c(C#N)c1N | i | nt
Fc1cc(F)cc(CN2CCc3nc(N4CCN(c5ccccn5)CC4)ncc3C2)c1 | i | i
COc1cc(NC(=O)N2CCCC2c2cccc(F)c2)cc(OC)c1OC (stereo not given) | i | i
COc1cc(OC)c(CN2CCN(CCOCCO)CC2)cc1Br | i | i
O=C1C(=Cc2ccc(-c3ccccc3[N+](=O)[O-])o2)C(=O)c2ccccc21 | i | i
CCC1=NN(C(=O)c2cccc([N+](=O)[O-])c2)C(O)(c2ccc(Cl)cc2)C1 (stereo not given) | i | 77
SMILES | Pf apPOL inh | mHTT CaM bind
COc1cccc(CNc2cccc(F)c2)c1 | i | i
CC(NC(=O)c1ccc(-c2ccnc(N3CCCC3)n2)cc1)c1cccnc1 (stereo not given) | i | i
Cc1ccc(C(=O)O)cc1-c1ccc(C=C2C(=O)OC3(CCCCC3)OC2=O)o1 | i | i
O=C(c1ccc(S(=O)(=O)Cc2cccc(F)c2)c([N+](=O)[O-])c1)N1CCCCC1 | i | i
O=C1NC(=Nc2ccccc2)S/C1=C\c1ccc(-c2ccccc2[N+](=O)[O-])o1 | i | i
O=[N+]([O-])c1cccc(N2COc3ccc(Cl)cc3C2)c1 | i | 54
CC1CC(=O)Nc2c1c(NC(=O)c1ccc(S(=O)(=O)N3CCOCC3)cc1)nn2C (stereo not given) | i | 100
CCOc1cc(/C=C2/SC(=Nc3ccccc3)NC2=O)ccc1OC | i | i
c1ccc(CNc2nc(-c3ccccn3)cs2)cc1 | i | 100
Cc1ccc2nc(C(=O)NCCN3CCCCCC3)cn2c1 | i | 50.1
COc1ccc(NC(=O)C2CC2)c2ncccc12 | i | i
COc1ccccc1C(=O)N1CCc2c(c(C(=O)NCc3ccc(F)cc3)nn2C)C1 | i | 71
COc1ccc(-c2nc3n(n2)C(c2cccc(OC)c2)C2=C(CCCC2=O)N3)cc1 (stereo not given) | i | i
Cc1cc(NS(=O)(=O)c2cc(C(=O)O)ccc2F)n[nH]1 | i | 78.0
Cc1ccc(S(=O)(=O)Nc2cccc3cccnc23)cc1 | i | i
CCC(=O)N1CCc2cc(N3CC(C(=O)Nc4cc(C)ccc4C)CC3=O)ccc21 (stereo not given) | i | i
CCN1CCN(C/C=C/c2ccc(N(C)C)cc2)CC1 | i | i
COc1ccc(OC)c(Nc2nc(-c3sc(N)nc3C)cs2)c1 | i | 81
COc1ccc(OC)c(C=C2Oc3c(ccc(O)c3CN(C)C)C2=O)c1 | i | i
O=C(CSc1cn(Cc2cccc(F)c2)c2ccccc12)N1CCCCCC1 | i | i
Oc1c(C(Nc2cccc(C(F)(F)F)c2)c2cccnc2)ccc2cccnc12 (stereo not given) | i | 99
CCNC(=O)c1sc(-c2cccc(F)c2)nc1C | i | i
Cc1ccc(-c2cn(-c3ccc(Oc4ccccc4)cc3)c(=O)[nH]2)cc1 | i | i
COc1cc(C2CC(=O)Nc3n[nH]c(-c4ccccc4)c32)cc(OC)c1OC (stereo not given) | i | 100.0
CC(C)CNC(=O)C1CCN(c2cnn(Cc3ccccc3)c(=O)c2)CC1 | i | i
SMILES | Pf apPOL inh | mHTT CaM bind
Cc1onc(-c2ccccc2Cl)c1C(=O)NNC(=O)CSc1ccccc1[N+](=O)[O-] | i | nt
CCS(=O)(=O)N1CCN(c2nc(C)nc(C)c2Cc2ccc(Cl)cc2)CC1 | i | 53.2
Cc1ccc(-c2cn3cc(C(=O)NC(C)c4cccnc4)ccc3n2)cc1 (stereo not given) | i | 51
NC(=S)N/N=C/c1cc(Br)cc(Br)c1O | nt | +
O=C(Nc1ccc2nn(-c3ccccc3)nc2c1)c1ccc(Cl)c([N+](=O)[O-])c1 | i | i
O=C(Oc1ccc2c(c1)OC(=Cc1ccco1)C2=O)c1cccc([N+](=O)[O-])c1 | i | i
COc1cc(C(CCN2CCCCC2)c2c(OC)cc(OC)c3c2OC(=O)CC3c2ccc(N(C)C)cc2)cc(OC)c1OC (stereo not given) | i | 78.3
O=C(c1ccc2nsnc2c1)N1CCN(CC(O)c2cccs2)CC1 (stereo not given) | i | i
O=C(c1ccc(F)cc1)N1CCCC2(CC(c3ccncc3)=CO2)C1 (stereo not given) | i | i
CC(=O)Nc1ccc2c(c1)CCC2 | i | nt
CCN1C(=O)C(O)(CC(=O)c2ccccc2OC)c2ccccc21 (stereo not given) | i | i
CCOc1ccc(C2Oc3c(cc(Br)cc3OC)C=C2[N+](=O)[O-])cc1OCC (stereo not given) | i | 62
CC(C)NC(=O)N(C)CC(=O)N1N=C(c2ccccc2F)CC1c1ccccc1 (stereo not given) | i | i
CCc1cccc2c3c([nH]c12)CCC(NC(=O)CC1C=CCC1)C3 (stereo not given) | i | 56.6
O=C(c1cc2sc(Br)cc2n1CC1CCCCO1)N1CCCC1 (stereo not given) | i | 70
Cc1ccc(N2C(=O)CSC2c2cccc(F)c2)cc1Cl (stereo not given) | i | i
CCN(CC)c1ccc(CNc2ccc3c(c2)ncn3C)cc1 | i | 84.0
O=C(CSCc1ccccc1)NCC1(CO)CC1 | i | i
NCCSc1nc2ccccc2s1 | i | i
COc1ccc(C2CC(c3cc(Cl)ccc3O)=NN2)cc1OC (stereo not given) | i | 74
Cc1ccc(-c2[nH]c3ccccc3c2SCCNC(=O)C2CC2)cc1 | i | i
CCN1C(=O)C(CC(C)C)NC12CCN(C(=O)c1ccccc1Cl)CC2 (stereo not given) | i | i
